Experimental data: the supplement of paper PMC12067093, “Discovery and optimisation of a covalent ligand for TRIM25 and its application to targeted protein ubiquitination” (Chemical Science, 2025)
Targets with the largest changes are over-represented here; the source holds about 21,000 in all.

Compound: Cc1cc(ccc1-c1ccccc1)C(=O)N1CCCN(CC1)C(=O)CCl [compound 10]
Assay: probe-labelled cysteine peptide fold change vs DMSO (competition) (log2 fold change); higher = less target engagement (more negative = stronger competition)
Details: THP-1, incubation time: 4 h
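Note: competitive profiling in live THP-1 cells: cysteine peptides tagged with an iodoacetamide desthiobiotin (IA-DTB) probe, intensity after compound treatment relative to DMSO-treated cells.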

Chain of UniProt Q8TD43 (Q8TD43 whole entry): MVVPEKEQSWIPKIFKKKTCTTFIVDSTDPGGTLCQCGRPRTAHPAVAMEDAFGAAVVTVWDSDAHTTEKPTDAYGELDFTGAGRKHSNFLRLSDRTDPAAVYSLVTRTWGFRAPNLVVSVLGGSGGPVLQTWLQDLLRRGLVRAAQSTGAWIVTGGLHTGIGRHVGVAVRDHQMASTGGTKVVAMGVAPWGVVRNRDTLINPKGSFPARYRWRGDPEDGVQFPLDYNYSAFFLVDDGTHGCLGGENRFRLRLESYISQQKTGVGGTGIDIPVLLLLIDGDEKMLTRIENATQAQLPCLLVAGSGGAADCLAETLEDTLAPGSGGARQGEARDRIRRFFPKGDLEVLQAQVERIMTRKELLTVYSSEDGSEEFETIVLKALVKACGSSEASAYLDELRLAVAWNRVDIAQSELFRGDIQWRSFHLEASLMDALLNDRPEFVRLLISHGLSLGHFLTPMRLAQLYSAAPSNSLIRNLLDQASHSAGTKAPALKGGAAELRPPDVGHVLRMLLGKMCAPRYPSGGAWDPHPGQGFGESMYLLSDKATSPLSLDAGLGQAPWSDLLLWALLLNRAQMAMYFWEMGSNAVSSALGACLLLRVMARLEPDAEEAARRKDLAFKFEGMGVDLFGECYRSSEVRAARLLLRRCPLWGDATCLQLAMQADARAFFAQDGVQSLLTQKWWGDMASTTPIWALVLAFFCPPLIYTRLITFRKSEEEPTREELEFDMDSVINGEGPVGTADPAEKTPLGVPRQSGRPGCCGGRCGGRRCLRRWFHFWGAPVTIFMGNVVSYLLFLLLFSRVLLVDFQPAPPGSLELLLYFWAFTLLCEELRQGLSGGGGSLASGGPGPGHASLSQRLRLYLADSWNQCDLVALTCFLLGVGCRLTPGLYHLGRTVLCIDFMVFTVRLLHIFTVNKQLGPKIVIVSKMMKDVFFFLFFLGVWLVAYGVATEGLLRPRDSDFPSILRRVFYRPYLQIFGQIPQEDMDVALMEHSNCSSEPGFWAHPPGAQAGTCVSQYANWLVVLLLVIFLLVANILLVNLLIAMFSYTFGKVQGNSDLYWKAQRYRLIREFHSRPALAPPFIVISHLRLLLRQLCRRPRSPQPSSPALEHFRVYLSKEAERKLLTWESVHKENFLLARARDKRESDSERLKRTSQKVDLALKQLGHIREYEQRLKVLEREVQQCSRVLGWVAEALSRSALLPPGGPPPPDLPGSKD
Chain of UniProt O14773 (O14773 whole entry, looked up): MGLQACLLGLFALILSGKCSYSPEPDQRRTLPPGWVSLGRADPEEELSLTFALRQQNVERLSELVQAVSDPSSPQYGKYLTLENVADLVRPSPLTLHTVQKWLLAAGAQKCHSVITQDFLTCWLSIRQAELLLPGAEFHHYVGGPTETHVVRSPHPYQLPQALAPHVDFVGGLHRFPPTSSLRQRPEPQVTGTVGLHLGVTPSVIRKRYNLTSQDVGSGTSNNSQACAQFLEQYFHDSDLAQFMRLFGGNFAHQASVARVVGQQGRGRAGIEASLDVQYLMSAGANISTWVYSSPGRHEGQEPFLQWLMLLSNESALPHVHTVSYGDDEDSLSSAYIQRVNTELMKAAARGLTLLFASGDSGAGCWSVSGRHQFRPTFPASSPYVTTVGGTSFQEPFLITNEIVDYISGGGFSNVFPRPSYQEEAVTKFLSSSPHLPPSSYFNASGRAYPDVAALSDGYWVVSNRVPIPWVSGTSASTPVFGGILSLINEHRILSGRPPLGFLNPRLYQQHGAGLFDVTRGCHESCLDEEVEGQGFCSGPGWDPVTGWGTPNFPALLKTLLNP
Chain of UniProt Q9NPD8 (Q9NPD8 whole entry, looked up): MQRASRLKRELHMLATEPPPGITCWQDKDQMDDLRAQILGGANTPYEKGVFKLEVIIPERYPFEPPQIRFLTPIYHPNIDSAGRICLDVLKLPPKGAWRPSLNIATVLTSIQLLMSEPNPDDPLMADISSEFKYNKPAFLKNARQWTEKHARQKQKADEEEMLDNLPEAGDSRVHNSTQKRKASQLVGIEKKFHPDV
Chain of UniProt P15374 (P15374 whole entry): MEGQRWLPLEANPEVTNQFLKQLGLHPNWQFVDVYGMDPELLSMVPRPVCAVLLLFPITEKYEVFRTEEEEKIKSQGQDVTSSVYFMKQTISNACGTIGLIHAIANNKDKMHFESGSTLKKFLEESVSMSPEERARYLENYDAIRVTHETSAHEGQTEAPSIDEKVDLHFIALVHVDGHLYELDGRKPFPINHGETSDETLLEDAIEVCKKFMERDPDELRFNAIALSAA
Chain of UniProt Q14694 (Q14694 whole entry, looked up): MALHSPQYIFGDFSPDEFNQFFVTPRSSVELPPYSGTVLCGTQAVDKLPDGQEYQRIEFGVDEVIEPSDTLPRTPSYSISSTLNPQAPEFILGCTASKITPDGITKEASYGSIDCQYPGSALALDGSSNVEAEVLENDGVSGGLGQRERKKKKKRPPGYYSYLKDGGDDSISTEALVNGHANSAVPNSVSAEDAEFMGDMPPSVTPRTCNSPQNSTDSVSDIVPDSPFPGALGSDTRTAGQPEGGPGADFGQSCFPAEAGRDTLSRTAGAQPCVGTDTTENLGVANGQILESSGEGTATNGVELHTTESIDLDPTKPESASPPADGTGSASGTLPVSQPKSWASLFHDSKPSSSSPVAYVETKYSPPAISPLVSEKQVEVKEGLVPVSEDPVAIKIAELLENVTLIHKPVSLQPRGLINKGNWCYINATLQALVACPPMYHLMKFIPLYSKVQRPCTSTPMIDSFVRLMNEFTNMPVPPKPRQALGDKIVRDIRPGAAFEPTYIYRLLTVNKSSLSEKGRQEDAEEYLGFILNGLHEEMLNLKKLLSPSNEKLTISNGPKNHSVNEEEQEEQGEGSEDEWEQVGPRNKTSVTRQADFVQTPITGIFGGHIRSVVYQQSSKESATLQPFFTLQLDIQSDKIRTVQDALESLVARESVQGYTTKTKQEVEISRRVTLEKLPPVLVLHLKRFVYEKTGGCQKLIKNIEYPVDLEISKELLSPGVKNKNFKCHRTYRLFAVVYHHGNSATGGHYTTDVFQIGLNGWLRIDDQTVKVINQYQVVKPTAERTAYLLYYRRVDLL
Chain of UniProt Q13630 (Q13630 whole entry, looked up): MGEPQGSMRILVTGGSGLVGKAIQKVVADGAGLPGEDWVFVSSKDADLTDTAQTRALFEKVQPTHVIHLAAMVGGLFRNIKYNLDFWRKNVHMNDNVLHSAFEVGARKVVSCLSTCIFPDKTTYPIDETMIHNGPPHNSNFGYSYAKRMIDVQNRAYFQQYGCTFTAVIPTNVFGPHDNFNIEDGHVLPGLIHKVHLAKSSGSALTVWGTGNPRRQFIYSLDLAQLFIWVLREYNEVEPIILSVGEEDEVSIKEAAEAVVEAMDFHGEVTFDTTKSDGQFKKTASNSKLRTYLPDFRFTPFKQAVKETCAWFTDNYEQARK
Chain of UniProt Q9BRZ2 (Q9BRZ2 whole entry, looked up): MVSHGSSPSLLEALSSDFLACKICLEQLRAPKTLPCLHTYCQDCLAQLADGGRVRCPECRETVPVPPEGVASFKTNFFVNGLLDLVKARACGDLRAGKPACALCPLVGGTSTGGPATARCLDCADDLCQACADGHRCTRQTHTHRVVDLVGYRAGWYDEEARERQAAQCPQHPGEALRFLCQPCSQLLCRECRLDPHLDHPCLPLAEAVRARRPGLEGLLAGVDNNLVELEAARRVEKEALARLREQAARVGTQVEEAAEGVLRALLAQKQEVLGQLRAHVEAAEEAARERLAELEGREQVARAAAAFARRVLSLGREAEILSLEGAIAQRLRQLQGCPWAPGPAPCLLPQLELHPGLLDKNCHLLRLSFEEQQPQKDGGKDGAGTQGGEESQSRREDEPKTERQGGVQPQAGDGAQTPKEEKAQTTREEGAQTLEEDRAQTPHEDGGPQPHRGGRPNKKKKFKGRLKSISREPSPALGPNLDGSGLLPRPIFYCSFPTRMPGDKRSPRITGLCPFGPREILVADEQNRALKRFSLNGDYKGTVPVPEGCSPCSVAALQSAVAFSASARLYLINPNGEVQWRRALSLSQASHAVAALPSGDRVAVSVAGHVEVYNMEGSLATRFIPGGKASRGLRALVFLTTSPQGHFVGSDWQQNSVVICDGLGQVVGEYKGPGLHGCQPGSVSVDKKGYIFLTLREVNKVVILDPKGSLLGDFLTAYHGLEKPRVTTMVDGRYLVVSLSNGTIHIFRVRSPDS
Chain of UniProt Q8N584 (Q8N584 whole entry, looked up): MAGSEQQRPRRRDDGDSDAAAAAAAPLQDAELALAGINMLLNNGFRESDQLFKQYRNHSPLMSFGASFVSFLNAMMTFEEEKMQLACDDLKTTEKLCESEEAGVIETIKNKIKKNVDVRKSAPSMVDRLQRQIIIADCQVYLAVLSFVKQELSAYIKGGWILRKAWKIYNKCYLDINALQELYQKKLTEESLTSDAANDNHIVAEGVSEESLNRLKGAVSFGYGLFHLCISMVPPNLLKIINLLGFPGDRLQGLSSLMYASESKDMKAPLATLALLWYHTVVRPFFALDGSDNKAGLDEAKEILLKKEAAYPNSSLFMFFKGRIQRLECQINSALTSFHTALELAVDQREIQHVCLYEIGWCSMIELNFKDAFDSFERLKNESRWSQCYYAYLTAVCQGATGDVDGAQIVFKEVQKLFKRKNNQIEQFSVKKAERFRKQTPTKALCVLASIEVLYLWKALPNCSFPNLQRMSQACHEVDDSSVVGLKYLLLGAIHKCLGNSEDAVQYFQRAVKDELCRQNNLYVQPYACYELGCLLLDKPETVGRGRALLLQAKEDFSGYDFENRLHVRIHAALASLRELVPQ
Chain of UniProt Q9P0L0 (Q9P0L0 whole entry, looked up): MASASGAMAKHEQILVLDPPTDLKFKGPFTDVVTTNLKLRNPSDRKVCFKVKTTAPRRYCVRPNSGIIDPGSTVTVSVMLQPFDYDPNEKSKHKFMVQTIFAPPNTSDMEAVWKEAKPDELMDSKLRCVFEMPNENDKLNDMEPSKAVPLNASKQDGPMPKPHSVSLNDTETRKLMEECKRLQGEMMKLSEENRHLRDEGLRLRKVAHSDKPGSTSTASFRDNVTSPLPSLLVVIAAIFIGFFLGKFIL

Target	probe-labelled cysteine peptide fold change (10 µM)	probe-labelled cysteine peptide fold change (50 µM)
TTF1_Q15361_445_KTQACLASK (UniProt Q15361)	-0.039	-0.411
TPRA1_Q86W33_296_CQVDETEEPDVHLPQPYAVAR (UniProt Q86W33)	-0.418	-1.52
TSPYL1_Q9H0U9_375_NQDLICSFFTWFSDHSLPESDK (UniProt Q9H0U9)	0.781	1.06
UGGT1_Q9NYU2_880_MDFILSHAVYCR (UniProt Q9NYU2)	0.117	0.39
TRIM56_Q9BRZ2_41_TLPCLHTYCQDCLAQLADGGR (UniProt Q9BRZ2)	0.238	0.113
TTLL12_Q14166_126_ESGLQAAHPNSIFLIDHAWTCR (UniProt Q14166)	0.0995	0.0514
UBR2_Q8IWV8_1360_ILSDEDKPLFGPLPCR (UniProt Q8IWV8)	-0.203	-0.412
UBA1_P22314_711_SLVLQRPQTWADCVTWACHHWHTQYSNNIR (UniProt P22314)	-0.12	0.238
UGGT1_Q9NYU2_1475+1479_SLPQEWLWCETWCDDASK (UniProt Q9NYU2)	-0.291	-0.0794
USP48_Q86UV5_145_DYEPQTICEHLQYLFALLQNSNRR (UniProt Q86UV5)	0.119	0.166
TRIM5_Q9C035_95_VDHCAR (UniProt Q9C035)	-0.107	-0.113
UBR4_Q5T4S7_2554_AVQCLNTSSK (UniProt Q5T4S7)	-0.27	-0.543
TRAPPC11_Q7Z392_615_ADCPHPIR (UniProt Q7Z392)	0.126	0.142
TSTA3_Q13630_116_VVSCLSTCIFPDK (UniProt Q13630)	-0.0711	-1.67
TRPM7_Q96QT4_1411_FFVSTPSQPSCK (UniProt Q96QT4)	-0.337	-0.544
UBR7_Q8N806_155_RPYPDPEDEIPDEMIQCVVCEDWFHGR (UniProt Q8N806)	0.0312	0.0116
UFC1_Q9Y3C8_116_ICLTDHFKPLWAR (UniProt Q9Y3C8)	-0.183	-1.26
TRIM25_Q14258_506_FTYCSQVLGLHCYK (UniProt Q14258)	-1.09	-4.87
UBE3D_Q7Z6J8_52_TPEGCTEIQLPAEVR (UniProt Q7Z6J8)	0.0793	0.147
UBR4_Q5T4S7_2619_QLEGDCCSFITQLVNHFWK (UniProt Q5T4S7)	-0.0425	-0.45
UCHL3_P15374_95_QTISNACGTIGLIHAIANNK (UniProt P15374)	-0.157	-1.45

Target	probe-labelled cysteine peptide fold change (10 µM)	probe-labelled cysteine peptide fold change (50 µM)
TPX2_Q9ULW0_301_GCTIVK (UniProt Q9ULW0)	0.583	0.294
TRIM24_O15164_127+134_CPVCSQECAER (UniProt O15164)	0.118	-0.0216
UBN1_Q9NPG3_765_ELSCQAPLNK (UniProt Q9NPG3)	-0.169	-0.168
TRIM28_Q13263_221+229_HEPLVLFCESCDTLTCR (UniProt Q13263)	-0.0841	-0.368
UBAP1_Q9NZ09_243_ATLDFKPLHKPNGFITLPQLGNCEK (UniProt Q9NZ09)	-0.239	-1.36
VCPIP1_Q96JH7_517_NYSFPLNNLVCSYDSVK (UniProt Q96JH7)	0.0884	0.1
UBL7_Q96S82_66_LQESVPDPELIDLIYCGR (UniProt Q96S82)	-0.109	-0.328
USP48_Q86UV5_512+514_WLDESTPTKPIDNHACLCSHDK (UniProt Q86UV5)	-0.0825	-1.16
TPP1_O14773_365_GLTLLFASGDSGAGCWSVSGR (UniProt O14773)	-0.146	0.0356
TTC39C_Q8N584_517_AVKDELCR (UniProt Q8N584)	-0.00819	-0.291
UROS_P10746_143_ESSALPLLFPCGNLKR (UniProt P10746)	-0.128	-0.405
TRIP6_Q15654_339+342_CATCSQPILDR (UniProt Q15654)	0.045	-0.28
UBR4_Q5T4S7_2222_HTACNEQQR (UniProt Q5T4S7)	-0.245	-1.12
UTP20_O75691_242_NMFHSCTGQAVK (UniProt O75691)	-0.122	0.227
TRIM25_Q14258_110_ASAPSPNAQVACDHCLK (UniProt Q14258)	-0.0981	-0.283
USP48_Q86UV5_652+658_KEEEELNFNEDILCPHGELCISENERR (UniProt Q86UV5)	-0.493	-1.42
UBE2T_Q9NPD8_24_ELHMLATEPPPGITCWQDK (UniProt Q9NPD8)	-0.209	-0.165
TTC17_Q96AE7_725_CPECENSLK (UniProt Q96AE7)	0.113	0.453
VCPIP1_Q96JH7_219_SQECLIPVHVDGDGHCLVHAVSR (UniProt Q96JH7)	-2.4	< -5
VIM_P08670_328_RQVQSLTCEVDALK (UniProt P08670)	0.00911	-0.139
USP9Y_O00507_674_DGQLWLCAPQAK (UniProt O00507)	-0.00329	-0.161

Target	probe-labelled cysteine peptide fold change (10 µM)	probe-labelled cysteine peptide fold change (50 µM)
TXNRD2_Q9NNW7_523_SGLDPTVTGCUG (UniProt Q9NNW7)	-1.15	-2.15
TRMT10C_Q7L0Y3_78_SSVQEECVSTISSSKDEDPLAATR (UniProt Q7L0Y3)	-0.141	-0.518
UBR7_Q8N806_46_CSYSQGSVKR (UniProt Q8N806)	-0.118	-0.607
UBR1_Q8IWV7_1101_EVLTCILCQEEQEVK (UniProt Q8IWV7)	-0.162	0.733
UQCRC1_P31930_154_AVELLGDIVQNCSLEDSQIEK (UniProt P31930)	0.114	0.272
TRPM4_Q8TD43_759_QSGRPGCCGGR (UniProt Q8TD43)	-0.788	-2.09
TXNRD2_Q9NNW7_279_GCAPSR (UniProt Q9NNW7)	0.0601	1.36
TRAPPC13_A5PLN9_327_LSLEAIPDTVNLEEPFHITCK (UniProt A5PLN9)	0.0844	0.00702
TXNIP_Q9H3M7_170_VSCMFIPDGR (UniProt Q9H3M7)	0.0303	-1.26
TRIM59_Q8IWR1_208_SFLTALCDVGNLINQEYTPQIER<|>IFT80_Q9P2H3-3_208_SFLTALCDVGNLINQEYTPQIER (UniProt Q9P2H3+Q8IWR1)	0.237	-0.00617
VLDLR_P98155_251_CPASEIQCGSGECIHK (UniProt P98155)	-0.12	-0.248
UBR7_Q8N806_99+101_CDCGNSK (UniProt Q8N806)	-0.364	-1.41
USP3_Q9Y6I4_385_SFTDLEELDETELYMCHK (UniProt Q9Y6I4)	-0.114	-0.984
USP19_O94966_1169_EEQLPSYDLYAVINHYGGMIGGHYTACAR (UniProt O94966)	-0.00515	0.0872
VAPA_Q9P0L0_128_CVFEMPNENDK (UniProt Q9P0L0)	-0.217	-0.121
TUBG1_P23258_138_IHEDIFDIIDREADGSDSLEGFVLCHSIAGGTGSGLGSYLLER<|>TUBG2_Q9NRH3_138_IHEDIFDIIDREADGSDSLEGFVLCHSIAGGTGSGLGSYLLER (UniProt Q9NRH3+P23258)	0.194	-0.0593
TRRAP_Q9Y4A5_3535_IYPYLVMNDACLTESR (UniProt Q9Y4A5)	-0.136	-0.0829
TRMT2A_Q8IZ69_463_VIGVELCPEAVEDAR (UniProt Q8IZ69)	-0.181	-1.16
UBXN7_O94888_478_KLSHLDYDITLQEAGLCPQETVFVQER (UniProt O94888)	0.134	-0.0436
VPS26B_Q4G0F5_334_TPSQLSDNNCRQ (UniProt Q4G0F5)	-0.205	-0.321
USP24_Q9UPU5_995_QLCSPVDNIQIFTNDSLLTVNK (UniProt Q9UPU5)	0.165	0.107

Target	probe-labelled cysteine peptide fold change (10 µM)	probe-labelled cysteine peptide fold change (50 µM)
UBR4_Q5T4S7_4890_KQQGYSTVSHFNIVHYDCHLAAVR (UniProt Q5T4S7)	0.0563	-0.151
UVRAG_Q9P2Y5_186_TILLQVDQNCVR (UniProt Q9P2Y5)	-0.089	-0.0238
UBR7_Q8N806_137_YNDNFFGLYCICK (UniProt Q8N806)	0.0481	-0.0777
USP14_P54578_257_CTESEEEEVTK (UniProt P54578)	-0.254	-0.167
TRIM25_Q14258_119_TCLVCMASFCQEHLQPHFDSPAFQDHPLQPPVR (UniProt Q14258)	0.371	0.313
USP3_Q9Y6I4_98_CDDFVVNDTK (UniProt Q9Y6I4)	-0.0308	-0.0909
UROS_P10746_119_IGLDTEGETCGNAEK (UniProt P10746)	-0.0553	-0.0029
TXNDC5_Q8NBS9_353_FYAPWCGHCK (UniProt Q8NBS9)	-0.372	-1.61
UBR5_O95071_572_VGVLMESVWNMNDSCR (UniProt O95071)	-0.0405	0.0537
TXNDC5_Q8NBS9_350+353_FYAPWCGHCK (UniProt Q8NBS9)	-0.375	-1.05
TRAPPC9_Q96Q05_317_NCLSPEDIIDK (UniProt Q96Q05)	0.12	0.213
VCPIP1_Q96JH7_469+472_CLLCGALSELHVPPEWLAPGGK (UniProt Q96JH7)	-0.12	0.233
TRANK1_O15050_1930_QHGCLLEAAR (UniProt O15050)	-0.0687	-0.106
TXN_P10599_32_LVVVDFSATWCGPCK (UniProt P10599)	-0.415	-0.638
USP16_Q9Y5T5_24_TVPIDDSSETLEPVCR (UniProt Q9Y5T5)	-0.224	-0.204
USP10_Q14694_456_VQRPCTSTPMIDSFVR (UniProt Q14694)	-0.0395	-0.00663
UBA7_P41226_68_NLVLMGVGSLTLHDPHPTCWSDLAAQFLLSEQDLER (UniProt P41226)	0.0506	0.33
TWSG1_Q9GZX9_185_ISCESMGASK (UniProt Q9GZX9)	-0.121	-0.0863
